The source of these data is PubChem BioAssay.

The nature of assay [1]: binders of probe aFSTL3 on microarray, primary screen, stem cell growth factor project, biochemical, small-molecule microarray, fluorescence 635/667 (AID 1064).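 Further: measures binding of the biotinylated anti-FSTL3 antibody to printed compounds.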 The settings on record: higher = more signal.
The nature of assay [2]: binders from COS7 lysate, DM2A8 probe, primary screen, torsin A project, cell lysate, small-molecule microarray, fluorescence 635/667 (AID 1065). The settings on record: higher = more signal, COS7 lysate expressing mutant human TOR1A.
The nature of assay [3]: binders of probe aFGF2 on microarray, primary screen, stem cell growth factor project, biochemical, small-molecule microarray, fluorescence 635/667 (AID 1067).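 Further: measures binding of biotinylated aFGF2 protein to printed compounds on slides; z-score merges feature fluorescence and signal-to-noise across triplicate slides.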 The settings on record: higher = more signal.
The nature of assay [4]: binders of probe aFGF10 on microarray, primary screen, stem cell growth factor project, biochemical, small-molecule microarray, fluorescence 635/667 (AID 1071).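 Further: score merges 667 nm spot intensity and signal to noise from triplicate slides.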 The settings on record: higher = more signal.
In assay [5] the target is Neurogenic locus notch homolog protein 2 (Homo sapiens) (UniProt Q04721). Put plainly: Notch2 binders on small-molecule microarrays, primary screen, biochemical, small-molecule microarray, 635 nm fluorescence, stem cell growth factors (AID 1073). The settings on record: Notch2 binding, higher = more signal.
The target in assay [6] is Pro-neuregulin-1, membrane-bound isoform (Homo sapiens) (UniProt Q02297). The assay is described as follows: NRG1 binders on small-molecule microarrays, primary screen, psychiatric disease protein project, biochemical, small-molecule microarray, fluorescence 635/667 (AID 1075).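 Further: score combines 667 nm spot fluorescence with signal to noise.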 The settings on record: NRG1 binding, 635 nm fluorescence, higher = more signal.
Sequence of Pro-neuregulin-1, membrane-bound isoform (Homo sapiens) (Q02297 whole entry, looked up, the tested form may be a part, canonical isoform): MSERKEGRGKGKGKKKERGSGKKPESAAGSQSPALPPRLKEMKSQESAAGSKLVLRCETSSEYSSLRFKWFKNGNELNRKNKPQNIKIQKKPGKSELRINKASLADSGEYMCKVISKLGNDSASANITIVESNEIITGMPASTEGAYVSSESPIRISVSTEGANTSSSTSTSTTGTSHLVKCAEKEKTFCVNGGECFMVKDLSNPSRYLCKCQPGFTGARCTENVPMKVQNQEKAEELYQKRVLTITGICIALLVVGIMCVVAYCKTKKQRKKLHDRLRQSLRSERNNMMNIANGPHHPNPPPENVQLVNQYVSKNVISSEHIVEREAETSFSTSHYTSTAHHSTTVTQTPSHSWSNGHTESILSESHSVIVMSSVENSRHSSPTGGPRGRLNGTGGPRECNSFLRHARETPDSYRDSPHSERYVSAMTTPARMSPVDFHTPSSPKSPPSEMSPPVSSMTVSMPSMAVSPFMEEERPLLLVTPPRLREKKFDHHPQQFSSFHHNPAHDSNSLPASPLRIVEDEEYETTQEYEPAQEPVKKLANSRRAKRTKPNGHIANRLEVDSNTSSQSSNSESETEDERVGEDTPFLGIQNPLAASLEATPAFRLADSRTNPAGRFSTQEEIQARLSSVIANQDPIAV
In assay [7] the test system is Neuregulin-1 EGF-like domain. The assay is described as follows: binders of neuregulin-1 EGF-like domain, primary screen, biochemical, small-molecule microarray, 635 nm fluorescence (AID 1081).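 Further: binding of the protein to compounds printed on small-molecule microarray slides.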 The settings on record: small-molecule microarray binding, higher = more signal.
A short description of assay [8]: FRG1 promoter luciferase signal modulators, primary screen, FRG1 inhibition for FSHD, cell-based, C2C12 myotubes, firefly/Renilla luciferase, luminescence (AID 1084). The settings on record: higher = more signal, called active from +8 up or from −8 down.
A short description of assay [9]: binders of probe aFST on microarray, primary screen, stem cell growth factor project, biochemical, small-molecule microarray, fluorescence 635/667 (AID 1086).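 Further: score merges 667 nm fluorescence with signal-to-noise of each printed compound spot.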 The settings on record: higher = more signal.
Assay [10] can be described thus: binders of probe aHhip on microarray, primary screen, stem cell growth factor project, biochemical, small-molecule microarray, fluorescence 635/667 (AID 1087).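 Further: score merges spot fluorescence at 667nm with spot signal to noise ratio.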 The settings on record: higher = more signal.
Assay [11] has as its system PRMT1 (protein arginine N-methyltransferase 1). Put plainly: PRMT1 binders on small-molecule microarrays, primary screen, biochemical, small-molecule microarray, 635 nm fluorescence (AID 1088).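 Further: binding of Prmt1 protein to compounds spotted on small-molecule microarray slides.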 The settings on record: small-molecule microarray binding, higher = more signal.
Assay [12] in a line: yeast growth modulation, basal conditions, primary screen, YJM789 clinical isolate, OD600, 24 h (AID 1089).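 Further: growth of clinical yeast isolate S. cerevisiae YJM 789 seeded 1000 cells per well; test concentration not given here.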 The settings on record: S. cerevisiae YJM789 growth, higher = more signal, called active from +8 up or from −8 down.
The nature of assay [13]: fission yeast growth modulation, primary screen, strain 972, OD600, 24 h, no modulator (AID 1090).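 Further: basal condition with compound alone and no growth modifier present; test concentration not given here.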 The settings on record: S. pombe 972 growth, higher = more signal, called active from +8 up or from −8 down.
Assay [14] is described as follows: S. cerevisiae growth modulation with rapamycin, primary screen, strain BY4716, OD600, 96 h (AID 1091). Further: test concentration not given here. The settings on record: higher = more signal, called active from +8 up or from −8 down.
Assay [15] addresses Torsin-1A-interacting protein 2 (Homo sapiens) (UniProt Q8NFQ8). The assay is described as follows: LULL1 binders on small-molecule microarray, primary screen, cell lysate, human LULL1 lysate, 635/667 nm fluorescence (AID 1092).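 Further: probe is lysate of COS7 cells overexpressing human LULL1; score merges per-feature 667 nm fluorescence with signal-to-noise.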 The settings on record: hLULL1 lysate binding, 635 nm fluorescence, higher = more signal.
Assay [16] can be described thus: E. coli growth modulation, two-sided OD650, primary screen, E. coli filamentation project, strain DRC41, 24 h (AID 1093).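 Further: MC1000 strain lacking acrAB efflux and sulA so SOS filamentation is blocked; test concentration not given here.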 The settings on record: OD650, 24 h, higher = more signal, called active from +8 up or from −8 down.
Assay [17] in a line: small-molecule microarray binders of probe aLefty2, primary screen, biochemical, biotinylated probe, 635/667 nm fluorescence (AID 1094).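 Further: score merges spot fluorescence near 667 nm with spot signal-to-noise ratio.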 The settings on record: higher = more signal.
The test system of assay [18] is Noggin (protein binding on small-molecule microarray). The assay is described as follows: Noggin binders on small-molecule microarray, primary screen, biochemical, 635/667 nm fluorescence (AID 1095).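 Further: score merges 667 nm feature fluorescence with signal to noise over triplicate slides.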 The settings on record: 635 nm fluorescence, higher = more signal.
Assay [19] addresses Neurogenic locus notch homolog protein 3 (Homo sapiens) (UniProt Q9UM47). The assay is described as follows: NOTCH3 binders on small-molecule microarray, primary screen, biochemical, 635/667 nm fluorescence (AID 1096). The settings on record: NOTCH3 binding, 635 nm fluorescence, higher = more signal.
Assay [20] is described as follows: small-molecule microarray binders of probe aEGFR, primary screen, biochemical, biotinylated probe, 635/667 nm fluorescence (AID 1097).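 Further: probe is a biotinylated anti-EGFR antibody binding compounds printed on slides; score combines fluorescence near 667 nm and signal to noise of each spot.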 The settings on record: higher = more signal.

Active and inactive are the calls of the source.

Sequence of Neurogenic locus notch homolog protein 3 (Homo sapiens) (Q9UM47 whole entry, looked up): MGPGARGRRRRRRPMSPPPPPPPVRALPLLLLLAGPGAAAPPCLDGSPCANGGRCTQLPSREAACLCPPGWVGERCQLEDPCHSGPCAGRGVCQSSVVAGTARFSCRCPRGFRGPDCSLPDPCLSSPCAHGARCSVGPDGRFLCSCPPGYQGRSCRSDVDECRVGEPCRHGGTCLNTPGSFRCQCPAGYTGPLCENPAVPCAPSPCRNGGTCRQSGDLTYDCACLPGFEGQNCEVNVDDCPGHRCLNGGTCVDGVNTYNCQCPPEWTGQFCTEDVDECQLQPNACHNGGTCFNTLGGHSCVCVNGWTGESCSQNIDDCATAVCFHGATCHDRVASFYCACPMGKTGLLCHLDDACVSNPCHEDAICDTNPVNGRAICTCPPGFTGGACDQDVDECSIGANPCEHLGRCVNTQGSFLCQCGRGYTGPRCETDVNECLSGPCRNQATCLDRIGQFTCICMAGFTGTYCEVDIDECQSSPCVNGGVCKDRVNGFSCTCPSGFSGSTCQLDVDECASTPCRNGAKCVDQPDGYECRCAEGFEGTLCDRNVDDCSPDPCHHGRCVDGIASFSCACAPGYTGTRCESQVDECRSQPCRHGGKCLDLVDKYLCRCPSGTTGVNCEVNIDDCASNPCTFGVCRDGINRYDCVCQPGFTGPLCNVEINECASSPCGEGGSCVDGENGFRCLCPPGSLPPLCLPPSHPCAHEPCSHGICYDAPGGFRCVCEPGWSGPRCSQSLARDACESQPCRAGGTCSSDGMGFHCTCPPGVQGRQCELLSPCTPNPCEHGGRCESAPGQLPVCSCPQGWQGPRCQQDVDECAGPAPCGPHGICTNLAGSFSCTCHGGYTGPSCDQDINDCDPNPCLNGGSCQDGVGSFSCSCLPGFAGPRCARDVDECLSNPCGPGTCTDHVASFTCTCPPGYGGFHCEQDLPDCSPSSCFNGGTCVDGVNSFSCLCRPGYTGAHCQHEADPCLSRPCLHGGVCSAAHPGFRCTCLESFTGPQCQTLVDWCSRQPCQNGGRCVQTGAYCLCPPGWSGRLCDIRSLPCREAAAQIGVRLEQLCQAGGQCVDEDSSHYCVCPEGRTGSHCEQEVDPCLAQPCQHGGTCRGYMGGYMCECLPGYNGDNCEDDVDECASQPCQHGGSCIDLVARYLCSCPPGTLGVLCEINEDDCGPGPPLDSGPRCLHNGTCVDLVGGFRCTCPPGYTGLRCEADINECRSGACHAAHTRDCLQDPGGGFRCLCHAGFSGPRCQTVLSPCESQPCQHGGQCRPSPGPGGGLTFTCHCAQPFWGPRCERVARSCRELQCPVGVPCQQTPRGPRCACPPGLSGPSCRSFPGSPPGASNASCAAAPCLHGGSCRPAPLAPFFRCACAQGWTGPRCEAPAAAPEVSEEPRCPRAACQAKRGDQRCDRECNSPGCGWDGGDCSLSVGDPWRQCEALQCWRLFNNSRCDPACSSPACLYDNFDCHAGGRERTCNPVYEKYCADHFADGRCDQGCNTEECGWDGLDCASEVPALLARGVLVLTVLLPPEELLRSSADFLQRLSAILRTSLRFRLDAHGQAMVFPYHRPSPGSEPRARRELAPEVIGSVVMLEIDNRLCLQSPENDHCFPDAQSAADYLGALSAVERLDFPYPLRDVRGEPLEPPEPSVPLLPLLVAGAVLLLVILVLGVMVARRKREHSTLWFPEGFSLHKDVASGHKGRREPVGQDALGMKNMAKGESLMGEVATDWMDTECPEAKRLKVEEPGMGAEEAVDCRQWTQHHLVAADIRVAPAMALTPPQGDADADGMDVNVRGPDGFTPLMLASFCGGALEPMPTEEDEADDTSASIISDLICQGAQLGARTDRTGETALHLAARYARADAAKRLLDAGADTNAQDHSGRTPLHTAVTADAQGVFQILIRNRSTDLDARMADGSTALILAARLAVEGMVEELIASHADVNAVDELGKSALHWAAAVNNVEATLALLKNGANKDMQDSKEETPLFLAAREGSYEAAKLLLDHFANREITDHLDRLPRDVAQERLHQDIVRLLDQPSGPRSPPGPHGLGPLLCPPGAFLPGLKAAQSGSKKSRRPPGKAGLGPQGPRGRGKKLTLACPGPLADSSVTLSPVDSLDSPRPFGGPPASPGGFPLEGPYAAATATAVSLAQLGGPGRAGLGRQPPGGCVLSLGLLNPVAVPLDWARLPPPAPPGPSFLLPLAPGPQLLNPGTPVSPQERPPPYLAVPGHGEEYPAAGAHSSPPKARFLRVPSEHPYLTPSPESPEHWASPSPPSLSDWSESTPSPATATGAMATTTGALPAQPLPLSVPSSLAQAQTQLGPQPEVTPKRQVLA
Sequence of Torsin-1A-interacting protein 2 (Homo sapiens) (Q8NFQ8 whole entry, looked up): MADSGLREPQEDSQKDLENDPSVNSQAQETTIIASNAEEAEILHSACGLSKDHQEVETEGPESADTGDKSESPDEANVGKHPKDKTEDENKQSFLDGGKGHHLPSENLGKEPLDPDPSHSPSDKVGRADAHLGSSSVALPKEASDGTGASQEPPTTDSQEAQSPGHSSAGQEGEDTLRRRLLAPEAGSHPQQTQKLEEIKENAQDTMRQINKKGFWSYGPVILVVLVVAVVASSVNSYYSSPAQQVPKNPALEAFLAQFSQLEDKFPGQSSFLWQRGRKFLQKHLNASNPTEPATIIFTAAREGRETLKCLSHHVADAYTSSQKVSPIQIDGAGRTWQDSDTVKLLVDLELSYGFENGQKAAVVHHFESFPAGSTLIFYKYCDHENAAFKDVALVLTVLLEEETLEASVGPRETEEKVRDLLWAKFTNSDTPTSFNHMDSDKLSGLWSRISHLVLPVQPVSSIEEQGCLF

As to `C[C@@H]1CC[C@H]2C(=O)O[C@@H](CN=[N+]=[N-])CN2[C@H]1c1ccc(Br)cc1`, the composite z-score in assay [1] is -0.264; in assay [2], -0.021; in [3], -0.085; in assay [4], 0.361; in [5] it was 0.271; in assay [6], 0.486. The composite z-score in [7] was 0.786; in assay [9], 0.0048; in assay [10], -0.199; in assay [11], 1.34; in assay [15], 1.69; in assay [17] it was -0.15. For the same molecule, the composite z-score in [18] was 0.553; in assay [19] it was 0.679; in assay [20], -0.104. Moreover, the z-score in [8] is -1.46 (inactive); in [12], 1.85 (inactive); in assay [13], -10.5 (active); in [14] it was 32.7 (active); in [16] it was 0.176 (inactive).
On to `CO[C@H]1COC(=O)CC=C[C@@H](C)COC(=O)[C@H]2CCCN2C(=O)CC=C[C@H]1C`, for which the composite z-score in assay [1] is -0.867; in assay [2], 2.36; in assay [3], -0.147; in [4], -0.103; in assay [5], -0.315; in assay [6], -0.278. Further, the composite z-score was 1.06 in assay [7]; 0.0653 in assay [9]; 0.445 in assay [10]; 1.55 in [11]; 0.128 in assay [15]; -0.194 in assay [17]. The composite z-score was 1.86 in assay [18], -0.341 in assay [19] and 0.0129 in assay [20]. Further, the z-score was -0.352 (inactive) in [8]; 0.591 (inactive) in assay [12]; -0.74 (inactive) in [13]; 0.0488 (inactive) in assay [14]; 0.457 (inactive) in assay [16].
Regarding `C[C@@H]1CC[C@H]2C(=O)O[C@@H](COc3ccc(C(C)(C)C)cc3)CN2[C@H]1c1ccc(Br)cc1`, the composite z-score was -0.348 in assay [1]; 0.0745 in assay [2]; -0.103 in assay [3]; 0.085 in assay [4]; -0.0477 in assay [5]; 0.101 in assay [6]. Further, the composite z-score in assay [7] was -0.4; in [9], 0.153; in assay [10] it was -0.16; in assay [11] it was 0.76; in [15], 0.456; in [17], -0.159. In addition, the composite z-score was 0.307 in [18], -0.288 in [19] and -0.0326 in assay [20]. In addition, the z-score in [8] is 0.732 (inactive); in assay [12], 0.267 (inactive); in assay [13], -0.0416 (inactive); in [14], -0.264 (inactive); in [16], 0.113 (inactive).
For `CCOC(=O)CCN1C(=O)[C@H]2[C@H]3[C@H](O)[C@H](O)CC(=NNC(=O)OCC)[C@H]3CC[C@H]2C1=O`, the composite z-score in assay [1] was -0.264; in assay [2], 0.345; in [3], -0.162; in assay [4] it was -0.188; in assay [5], -0.752; in assay [6], 0.189. Besides, the composite z-score is 0.54 in assay [7]; 0.0166 in assay [9]; -0.0237 in [10]; 0.0158 in [11]; 0.0756 in [15]; -0.139 in [17]. For the same molecule, the composite z-score in [18] is 0.412; in assay [19], -0.818; in assay [20], -0.12. The z-score in assay [8] was 0.115 (inactive); in [12] it was 0.654 (inactive); in assay [13], -1.45 (inactive); in [14], 0.305 (inactive); in assay [16], -0.637 (inactive).
Consider `O=C1[C@H]2CCn3c(=O)n(-c4ccccc4)c(=O)n3[C@H]2[C@H](O)[C@@H]2O[C@H]12`, for which the composite z-score was -0.561 in assay [1]; -0.0619 in assay [2]; -0.0667 in assay [3]; 0.328 in [4]; 0.164 in assay [5]; 1.63 in [6]. In addition, the composite z-score in [7] is -0.125; in [9], -0.0545; in [10] it was -0.305; in assay [11] it was -0.0775; in assay [15], -0.29; in assay [17], -0.225. The composite z-score is 0.224 in assay [18], -0.281 in assay [19] and -0.181 in assay [20]. Further, the z-score in assay [8] was -0.217 (inactive); in [12], 0.689 (inactive); in [13], -0.41 (inactive); in assay [14] it was -0.206 (inactive); in [16], -0.0475 (inactive).
